Pf growth 96h: inhibits malaria parasite growth, 96 h; P. falciparum luciferase reporter growth, 96 h; actives 6.9% (n = 320,000); Potency, µM (top dose mostly 28.7 µM), inactives show at the highest dose activity change, negative = inhibition, usual class: inhibitors; further: on the % scale 0 is the no-effect control and ±100 the full control effect
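Two parasite generations (96 h, 37 C, 5% CO2) of compound exposure in infected erythrocytes (0.05% parasitemia, 2% hematocrit). Luciferase-reporter P. falciparum; decreased luminescence indicates inhibited growth, aimed at apicoplast-acting delayed death.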
Pf growth 48h: inhibits P. falciparum growth in the first generation, 48 h. P. falciparum luciferase growth in erythrocytes, 48 h. Potency, µM (doses to about 28.7 µM), inactives show top-dose activity change, negative = inhibition, most hits filed as inhibitors. actives 5.9% (n = 310,000); further: on the % scale 0 is the no-effect control and ±100 the full control effect
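First compound was added to culture medium, then infected red cells at 0.1% parasitemia and 2% hematocrit (final). After incubation at 37 C under 5% CO2, luciferase detection reagent was dispensed and light output recorded.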
HCV inhibitor: HCV inhibition; Potency, µM (series often up to 41.8 µM), inactives show top-dose activity change, negative = inhibition, hits mostly inhibitors; actives 3.4% (n = 340,000); Huh7.5.1 HCVcc-Cre infection, luciferase reporter, 44 h; further: on the % scale 0 is the no-effect control and ±100 the full control effect
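Luciferase read-out (15 sec integration) after a 15 min room-temperature substrate step quantifies HCVcc-Cre infection. Cells, 1,000 per well, had compound added 4 h post-plating, then virus at ~0.5 moi, and were cultured 44 h.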
SARS PLpro yeast: inhibitors of SARS-CoV papain-like protease in yeast | S. cerevisiae expressing SARS-CoV PLpro, growth rescue | Potency, µM (titrated, usually from 32.9 µM), for inactives: top-dose activity, positive = growth rescue, most hits filed as activators | actives 0.19% (n = 330,000) | AID 485353; calls by dose curve; further: 0% is about no effect; nearly all actives have a fitted effect of over 55% in size
NS1 inh: inhibitors of influenza NS1 protein function | Potency, µM (doses to about 46.1 µM), inactives show at the top dose activity, positive = more growth | AID 2326 | actives 0.4% (n = 270,000); calls by dose curve; further: actives are rising curves; nearly all actives have a fitted effect of over 50% in size
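S. cerevisiae expressing influenza A NS1, grown in glucose, washed, then diluted 1:100 into pH 6.0 -URA galactose medium with 23 nl compound. Growth recovery read as OD600; NS1-free strain serves as control.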
AMA1 RON2 block: AMA1-RON2 (P. falciparum) interaction inhibition. Potency, µM (top dose mostly 58.2 µM), for inactives: top-dose activity change, negative = inhibition, usual class: inhibitors. AlphaScreen AMA1-biotinylated RON2 peptide binding. actives 0.2% (n = 360,000);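 further: 0% = vehicle wells and -100% = peptide control; nearly all actives have a fitted effect of over 45% in size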
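AMA1 (3D7) with his tag at 25 nM final met compounds first, then biotinylated RON2 peptide at 25 nM; detection used donor plus acceptor beads, 10 µg/mL apiece, read by AlphaScreen after 30 min at room temperature.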
An asterisk follows results filed as active; [ ] = dose if it differs, or a comment. Shown are actives, neighbours in structure and some others; about 12% of the full set was active somewhere. Unless noted, the call rests on the fitted dose curve; in most records, active means well fitted curve in the direction sought with a large enough effect; inconclusive means small, poorly fitted or top-dose-only effect, or another doubt; inactive means no such curve, though single readings can be large; an effect the other way counts as inactive or inconclusive. Potency means the concentration at half of the fitted maximal effect.

For O=C(Nc1ncn[nH]1)c1cccc(F)c1 the results were Pf growth 96h 1.5µM*, Pf growth 48h 38%, HCV inhibitor 1%, SARS PLpro yeast -2% and AMA1 RON2 block 64%.
Screening Cc1ccc(-c2csc(N(CCO)CCCn3c(C(F)(F)F)nc4ccccc43)n2)cc1 returned Pf growth 96h 6.6µM*, Pf growth 48h inconclusive, HCV inhibitor 10µM*, SARS PLpro yeast -3%, NS1 inh 11% and AMA1 RON2 block 2%.
`O=C1c2ccccc2NC(c2cccc(O)c2)N1Cc1ccco1` (centres undefined) gave Pf growth 96h inconclusive, Pf growth 48h 0%, HCV inhibitor -1%, SARS PLpro yeast 0%, NS1 inh 3% and AMA1 RON2 block -1%.
CC(=O)Nc1ccccc1-c1nc2ccc(C(=O)N3CCN(c4cccc(C)c4)C(C)C3)cc2[nH]c1=O (centres undefined) was read as Pf growth 96h 6.6µM*, HCV inhibitor inconclusive, SARS PLpro yeast 5%, NS1 inh -6% and AMA1 RON2 block -8%.
`CCOC(=O)C1=CN(Cc2cccc(F)c2)S(=O)(=O)N(CC)C1c1ccccc1` (centres undefined) gave HCV inhibitor 0.56µM*, SARS PLpro yeast 5% and AMA1 RON2 block 7%.
O=c1c2ccccc2nc(/C=C/c2ccc3c(c2)OCO3)n1-c1ccccc1 was read as Pf growth 96h 10µM*, Pf growth 48h inconclusive, HCV inhibitor inconclusive, SARS PLpro yeast 4%, NS1 inh -2% and AMA1 RON2 block -26%.
For O=C(COc1ccc(F)cc1)Nc1cc(Cl)ccc1-n1cncn1 the results were Pf growth 96h -5%, Pf growth 48h inconclusive, HCV inhibitor inconclusive, SARS PLpro yeast -4% and AMA1 RON2 block -9%.
For CCCCn1c(=O)c(C(=O)NCc2ccco2)c(O)c2ccccc21 the results were Pf growth 96h 44%, Pf growth 48h inconclusive, HCV inhibitor 14µM*, SARS PLpro yeast 1% and AMA1 RON2 block 7%.
Screening COc1cc(C)ccc1OCCOCCOc1cc(C)c(C)cc1Br returned Pf growth 96h 38%, Pf growth 48h -14%, HCV inhibitor inconclusive, SARS PLpro yeast 5%, NS1 inh -22% and AMA1 RON2 block 55%.
C/C(=N\NC(=O)c1ccc(C)cc1C)c1ccc2c(c1)OCO2 was read as Pf growth 96h 3.7µM*, Pf growth 48h 10µM*, HCV inhibitor -19%, SARS PLpro yeast 1%, NS1 inh -9% and AMA1 RON2 block 14%[11.6 µM].
For COCCCNC(=O)C(C)N1c2cccc3cccc(c23)S1(=O)=O (centres undefined) the results were Pf growth 96h -15%, Pf growth 48h 35%, HCV inhibitor -3%, SARS PLpro yeast 1%, NS1 inh -7% and AMA1 RON2 block -5%.
`CC(C)NC(=S)N=Nc1c(O)[nH]c2ccc(C(C)C)cc12` gave Pf growth 96h inconclusive, Pf growth 48h 8.3µM*, HCV inhibitor inconclusive, SARS PLpro yeast 8%, NS1 inh 10% and AMA1 RON2 block 66%.
Cc1[nH]c(-c2ccc(F)cc2)cc1C(=O)N1CCN(c2ccccc2)CC1 was read as Pf growth 96h 20%, Pf growth 48h 0%, HCV inhibitor inconclusive, SARS PLpro yeast -1%, NS1 inh -34% and AMA1 RON2 block -19%.
`COc1ccccc1NS(=O)(=O)c1cccc(NC(=O)CCNC(=O)c2ccccc2OC)c1` gave Pf growth 96h 12µM*, Pf growth 48h 9.3µM*, HCV inhibitor inconclusive, SARS PLpro yeast 0% and AMA1 RON2 block 4%.
Screening COc1ccc(Nc2nc(-c3ccccc3F)nc3ccccc23)cc1OC returned Pf growth 96h inconclusive, Pf growth 48h inconclusive, HCV inhibitor 25µM*, SARS PLpro yeast -6%, NS1 inh -5% and AMA1 RON2 block -8%.
For C=CCN1C(=O)/C(=C/c2ccc(OC)cc2)S/C1=N/c1nccs1 the results were Pf growth 96h 12µM*, Pf growth 48h 12%, HCV inhibitor 0%, SARS PLpro yeast -1%, NS1 inh 5% and AMA1 RON2 block -5%.
For COc1ccccc1NS(=O)(=O)c1cccc(NC(=O)NCCCl)c1 the results were Pf growth 96h 12µM*, Pf growth 48h 0%, HCV inhibitor 10%, SARS PLpro yeast 7%, NS1 inh 1% and AMA1 RON2 block 5%.
For O=C(COc1ccc(S(=O)(=O)N2CCOCC2)cc1Cl)NCc1ccco1 the results were Pf growth 96h 17%, Pf growth 48h -12%, HCV inhibitor -5%, SARS PLpro yeast 3%, NS1 inh 2% and AMA1 RON2 block -14%.
Screening O=C(Nc1ccc(Cl)c(Cl)c1)Nc1ccc([N+](=O)[O-])cn1 returned Pf growth 96h inconclusive, Pf growth 48h 9.3µM*, HCV inhibitor -3%, SARS PLpro yeast 1%, NS1 inh 0% and AMA1 RON2 block -4%.
COc1cc(C(=O)Nc2cc(-c3ccccc3)[nH]n2)cc(OC)c1OC was read as Pf growth 96h 4%, Pf growth 48h 12µM*, HCV inhibitor -8%, SARS PLpro yeast -2%, NS1 inh -3% and AMA1 RON2 block -1%.
`Cc1ccc(C)c(OCC(O)CN2CCN(CCN3C(=O)c4cccc5cccc(c45)C3=O)CC2)c1` (centres undefined) gave Pf growth 96h -25%, Pf growth 48h -108%, HCV inhibitor inconclusive, SARS PLpro yeast -6%, NS1 inh 5% and AMA1 RON2 block inconclusive.
O=C(Nc1ccc(S(=O)(=O)Nc2ncccn2)cc1)c1nn(Cc2ccccc2)c(=O)c2ccccc12 was read as Pf growth 96h inconclusive, Pf growth 48h 1.9µM*, HCV inhibitor inconclusive, SARS PLpro yeast 2%, NS1 inh 6% and AMA1 RON2 block -11%.
Screening Cc1ccc2oc(Nc3nc(-c4ccccc4)cc(=O)[nH]3)nc2c1 returned Pf growth 96h 0.83µM*, Pf growth 48h inconclusive, HCV inhibitor 0%, SARS PLpro yeast 0% and AMA1 RON2 block 27%.
CN(C)S(=O)(=O)c1ccc(N2CCCC2)c(C(=O)N2CCN(S(=O)(=O)c3ccc(F)c(F)c3)CC2)c1 was read as HCV inhibitor -4% and AMA1 RON2 block -8%.
Screening Cn1nc(C(F)(F)F)c(C(=O)Nc2ccc(F)cc2F)c1Sc1ccc(Cl)cc1 returned Pf growth 96h 12µM*, Pf growth 48h inconclusive, HCV inhibitor -5%, SARS PLpro yeast 1%, NS1 inh 8% and AMA1 RON2 block 0%.
Screening CC(C)Cn1c(=O)c(C(=O)Nc2ccncc2)c(O)c2ccccc21 returned HCV inhibitor 10µM*, NS1 inh -44% and AMA1 RON2 block 46%.
For O=C(C[n+]1cc(-c2ccc(Cl)cc2)n2c1CCC2)Nc1nc(-c2ccccc2)cs1 the results were Pf growth 96h inconclusive, Pf growth 48h inconclusive, HCV inhibitor inconclusive, SARS PLpro yeast 0%, NS1 inh 10% and AMA1 RON2 block -6%.

High-throughput results (PubChem BioAssay)
